Article PMC11006913
Changes are numbered by the printed parent chain.

How the values were obtained:
Assay in all cases: PBM; 200 nM protein, PBS
Details in all cases: dsDNA, one strand shown
CRX [1] = molecular target: CRX (Homo sapiens, UniProt O43186 26-111)
HOXC10 [2] = molecular target: HOXC10 (Homo sapiens, UniProt Q9NYD6 254-340)
CRX [3] = molecular target: CRX (Homo sapiens, UniProt O43186 26-111, E42D)
HOXC10 [4] = molecular target: HOXC10 (Homo sapiens, UniProt Q9NYD6 254-340, K271E)
CRX [5] = molecular target: CRX (Homo sapiens, UniProt O43186 26-111, R41L)
PAX4 [6] = molecular target: T1, PAX4 (Homo sapiens, UniProt O43316 9-242, R200K)
T1 sequence: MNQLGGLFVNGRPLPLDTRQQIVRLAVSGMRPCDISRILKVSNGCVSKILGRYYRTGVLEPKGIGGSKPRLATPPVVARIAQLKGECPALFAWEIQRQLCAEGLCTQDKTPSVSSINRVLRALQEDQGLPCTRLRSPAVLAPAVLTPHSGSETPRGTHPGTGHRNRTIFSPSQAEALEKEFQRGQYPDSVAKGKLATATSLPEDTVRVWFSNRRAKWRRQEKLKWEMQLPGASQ

PAX4 [7] = molecular target: T2, PAX4 (Homo sapiens, UniProt O43316 9-242)
T2 sequence: T1 sequence with K192R

NKX2-6 [8] = molecular target: T3, NKX2-6 (Homo sapiens, UniProt A6NCS4 118-204)
T3 sequence: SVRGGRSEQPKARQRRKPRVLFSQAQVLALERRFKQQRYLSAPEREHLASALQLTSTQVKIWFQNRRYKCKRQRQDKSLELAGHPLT

PAX4 [9] = molecular target: T4, PAX4 (Homo sapiens, UniProt O43316 9-242, R200Q)
T4 sequence: T1 sequence with K192Q

PAX4 [10] = molecular target: T5, PAX4 (Homo sapiens, UniProt O43316 9-242, F177V)
T5 sequence: T1 sequence with F169V, K192R

PAX4 [11] = molecular target: T6, PAX4 (Homo sapiens, UniProt O43316 9-242, F177Y)
T6 sequence: T1 sequence with F169Y, K192R

NKX2-6 [12] = molecular target: T7, NKX2-6 (Homo sapiens, UniProt A6NCS4 118-204, F151L)
T7 sequence: T3 sequence with F34L

PAX4 [13] = molecular target: T8, PAX4 (Homo sapiens, UniProt O43316 9-242, R227W)
T8 sequence: T1 sequence with K192R, R219W

PRRX1 [14] = molecular target: PRRX1 (Homo sapiens, UniProt P54821 80-166, F113S)
NKX2-6 [15] = molecular target: T9, NKX2-6 (Homo sapiens, UniProt A6NCS4 118-204, R150C)
T9 sequence: T3 sequence with R33C

ALX1 [16] = molecular target: ALX1 (Homo sapiens, UniProt Q15699 118-204, L144V)
ALX1 [17] = molecular target: ALX1 (Homo sapiens, UniProt Q15699 118-204, L144R)
PROP1 [18] = molecular target: PROP1 (Homo sapiens, UniProt O75360 56-141)
PROP1 [19] = molecular target: PROP1 (Homo sapiens, UniProt O75360 56-141, R99H)
VAX1 [20] = molecular target: VAX1 (Homo sapiens, UniProt Q5SQQ9 86-172)
PROP1 [21] = molecular target: PROP1 (Homo sapiens, UniProt O75360 56-141, F88S)
VAX1 [22] = molecular target: VAX1 (Homo sapiens, UniProt Q5SQQ9 86-172, T142I)
ALX1 [23] = molecular target: ALX1 (Homo sapiens, UniProt Q15699 118-204)
PRRX1 [24] = molecular target: PRRX1 (Homo sapiens, UniProt P54821 80-166)
VAX1 [25] = molecular target: VAX1 (Homo sapiens, UniProt Q5SQQ9 86-172, K157R)
PITX2 = PITX2 (Homo sapiens, UniProt Q99697 72-157)
HOXA2 [26] = molecular target: HOXA2 (Homo sapiens, UniProt O43364 129-215, R185T)
HOXA2 [27] = molecular target: HOXA2 (Homo sapiens, UniProt O43364 129-215, Y150S)
HOXA2 [28] = molecular target: HOXA2 (Homo sapiens, UniProt O43364 129-215)
MSX2 [29] = molecular target: MSX2 (Homo sapiens, UniProt P35548 130-214, R199I)
MSX2 [30] = molecular target: MSX2 (Homo sapiens, UniProt P35548 130-214)
MSX2 [31] = molecular target: MSX2 (Homo sapiens, UniProt P35548 130-214, F161Y)
MSX2 (Homo sapiens, UniProt P35548 130-214, F161Y), sequence (P35548 130-214 F161Y): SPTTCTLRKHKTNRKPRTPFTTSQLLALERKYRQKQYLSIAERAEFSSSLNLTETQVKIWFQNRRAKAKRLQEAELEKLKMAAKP

CRX (Homo sapiens, UniProt O43186 26-111, E42D), sequence (O43186 26-111 E42D): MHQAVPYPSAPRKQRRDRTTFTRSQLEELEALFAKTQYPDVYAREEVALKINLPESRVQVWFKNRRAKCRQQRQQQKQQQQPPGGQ
CRX (Homo sapiens, UniProt O43186 26-111), sequence (O43186 26-111): as the sequence (O43186 26-111 E42D) above, with D17E counted along it
CRX (Homo sapiens, UniProt O43186 26-111, R41L), sequence (O43186 26-111 R41L): as the sequence (O43186 26-111 E42D) above, with R16L, D17E counted along it
VAX1 (Homo sapiens, UniProt Q5SQQ9 86-172), sequence (Q5SQQ9 86-172): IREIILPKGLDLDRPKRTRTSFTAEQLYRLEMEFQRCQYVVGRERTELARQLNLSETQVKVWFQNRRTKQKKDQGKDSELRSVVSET
VAX1 (Homo sapiens, UniProt Q5SQQ9 86-172, T142I), sequence (Q5SQQ9 86-172 T142I): as the sequence (Q5SQQ9 86-172) above, with T57I counted along it
PRRX1 (Homo sapiens, UniProt P54821 80-166), sequence (P54821 80-166): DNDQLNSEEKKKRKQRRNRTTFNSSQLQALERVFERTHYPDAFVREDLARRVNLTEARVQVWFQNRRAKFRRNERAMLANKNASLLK
PROP1 (Homo sapiens, UniProt O75360 56-141, R99H), sequence (O75360 56-141 R99H): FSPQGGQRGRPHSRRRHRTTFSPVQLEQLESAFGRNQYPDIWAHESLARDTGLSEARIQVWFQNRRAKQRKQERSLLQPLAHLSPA
PRRX1 (Homo sapiens, UniProt P54821 80-166, F113S), sequence (P54821 80-166 F113S): as the sequence (P54821 80-166) above, with F34S counted along it
PROP1 (Homo sapiens, UniProt O75360 56-141, F88S), sequence (O75360 56-141 F88S): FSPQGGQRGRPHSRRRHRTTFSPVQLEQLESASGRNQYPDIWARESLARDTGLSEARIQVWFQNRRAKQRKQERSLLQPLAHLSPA
PROP1 (Homo sapiens, UniProt O75360 56-141), sequence (O75360 56-141): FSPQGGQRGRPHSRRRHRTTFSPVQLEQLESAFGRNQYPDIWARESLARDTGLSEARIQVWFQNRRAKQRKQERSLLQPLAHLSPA
VAX1 (Homo sapiens, UniProt Q5SQQ9 86-172, K157R), sequence (Q5SQQ9 86-172 K157R): as the sequence (Q5SQQ9 86-172) above, with K72R counted along it
ALX1 (Homo sapiens, UniProt Q15699 118-204), sequence (Q15699 118-204): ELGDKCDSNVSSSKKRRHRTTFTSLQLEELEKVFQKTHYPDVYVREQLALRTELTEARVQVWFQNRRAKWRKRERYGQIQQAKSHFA
ALX1 (Homo sapiens, UniProt Q15699 118-204, L144R), sequence (Q15699 118-204 L144R): as the sequence (Q15699 118-204) above, with L27R counted along it
HOXC10 (Homo sapiens, UniProt Q9NYD6 254-340, K271E), sequence (Q9NYD6 254-340 K271E): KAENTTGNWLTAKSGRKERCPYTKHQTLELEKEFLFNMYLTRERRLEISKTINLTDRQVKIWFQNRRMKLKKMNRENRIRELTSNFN
HOXA2 (Homo sapiens, UniProt O43364 129-215, R185T), sequence (O43364 129-215 R185T): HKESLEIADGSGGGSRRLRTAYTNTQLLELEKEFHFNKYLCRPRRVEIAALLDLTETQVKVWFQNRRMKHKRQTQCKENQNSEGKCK
HOXA2 (Homo sapiens, UniProt O43364 129-215, Y150S), sequence (O43364 129-215 Y150S): as the sequence (O43364 129-215 R185T) above, with Y22S, T57R counted along it
ALX1 (Homo sapiens, UniProt Q15699 118-204, L144V), sequence (Q15699 118-204 L144V): as the sequence (Q15699 118-204) above, with L27V counted along it
MSX2 (Homo sapiens, UniProt P35548 130-214), sequence (P35548 130-214): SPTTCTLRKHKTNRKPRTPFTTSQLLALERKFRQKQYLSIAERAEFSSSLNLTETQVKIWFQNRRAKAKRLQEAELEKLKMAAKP
HOXC10 (Homo sapiens, UniProt Q9NYD6 254-340), sequence (Q9NYD6 254-340): as the sequence (Q9NYD6 254-340 K271E) above, with E18K counted along it
MSX2 (Homo sapiens, UniProt P35548 130-214, R199I), sequence (P35548 130-214 R199I): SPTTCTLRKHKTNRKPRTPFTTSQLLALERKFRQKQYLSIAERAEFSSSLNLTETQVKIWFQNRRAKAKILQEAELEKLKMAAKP
HOXA2 (Homo sapiens, UniProt O43364 129-215), sequence (O43364 129-215): as the sequence (O43364 129-215 R185T) above, with T57R counted along it

CGGCGTCC
binding signal (CRX [1]): 7.94 upbm affinity estimate (log intensity, higher = more binding, comparable within an allelic series) | binding signal (HOXC10 [2]): 10 upbm affinity estimate (log intensity, higher = more binding, comparable within an allelic series) | binding signal (CRX [3]): 8 upbm affinity estimate (log intensity, higher = more binding, comparable within an allelic series) | binding signal (HOXC10 [4]): 10.1 upbm affinity estimate (log intensity, higher = more binding, comparable within an allelic series) | binding signal (CRX [5]): 8.06 upbm affinity estimate (log intensity, higher = more binding, comparable within an allelic series)

CCGGTCCC
binding signal (CRX [1]): 8.46 upbm affinity estimate (log intensity, higher = more binding, comparable within an allelic series) | binding signal (PAX4 [6]): 9.29 upbm affinity estimate (log intensity, higher = more binding, comparable within an allelic series) | binding signal (PAX4 [7]): 9.34 upbm affinity estimate (log intensity, higher = more binding, comparable within an allelic series) | binding signal (CRX [3]): 8.54 upbm affinity estimate (log intensity, higher = more binding, comparable within an allelic series) | binding signal (NKX2-6 [8]): 9.32 upbm affinity estimate (log intensity, higher = more binding, comparable within an allelic series) | binding signal (PAX4 [9]): 9.4 upbm affinity estimate (log intensity, higher = more binding, comparable within an allelic series) | binding signal (PAX4 [10]): 9.28 upbm affinity estimate (log intensity, higher = more binding, comparable within an allelic series) | binding signal (PAX4 [11]): 9.27 upbm affinity estimate (log intensity, higher = more binding, comparable within an allelic series) | binding signal (NKX2-6 [12]): 9.15 upbm affinity estimate (log intensity, higher = more binding, comparable within an allelic series) | binding signal (PAX4 [13]): 9.3 upbm affinity estimate (log intensity, higher = more binding, comparable within an allelic series) | binding signal (CRX [5]): 8.54 upbm affinity estimate (log intensity, higher = more binding, comparable within an allelic series)

CACCACGC
binding signal (CRX [1]): 8.26 upbm affinity estimate (log intensity, higher = more binding, comparable within an allelic series) | binding signal (PRRX1 [14]): 9.44 upbm affinity estimate (log intensity, higher = more binding, comparable within an allelic series) | binding signal (NKX2-6 [15]): 9.32 upbm affinity estimate (log intensity, higher = more binding, comparable within an allelic series) | binding signal (CRX [3]): 8.36 upbm affinity estimate (log intensity, higher = more binding, comparable within an allelic series) | binding signal (ALX1 [16]): 6.3 upbm affinity estimate (log intensity, higher = more binding, comparable within an allelic series) | binding signal (NKX2-6 [8]): 9.32 upbm affinity estimate (log intensity, higher = more binding, comparable within an allelic series) | binding signal (ALX1 [17]): 6.36 upbm affinity estimate (log intensity, higher = more binding, comparable within an allelic series) | binding signal (PROP1 [18]): 6.81 upbm affinity estimate (log intensity, higher = more binding, comparable within an allelic series) | binding signal (PROP1 [19]): 6.8 upbm affinity estimate (log intensity, higher = more binding, comparable within an allelic series) | binding signal (VAX1 [20]): 7.04 upbm affinity estimate (log intensity, higher = more binding, comparable within an allelic series) | binding signal (NKX2-6 [12]): 9.49 upbm affinity estimate (log intensity, higher = more binding, comparable within an allelic series) | binding signal (PROP1 [21]): 6.67 upbm affinity estimate (log intensity, higher = more binding, comparable within an allelic series) | binding signal (VAX1 [22]): 7.3 upbm affinity estimate (log intensity, higher = more binding, comparable within an allelic series) | binding signal (CRX [5]): 8.34 upbm affinity estimate (log intensity, higher = more binding, comparable within an allelic series) | binding signal (ALX1 [23]): 6.37 upbm affinity estimate (log intensity, higher = more binding, comparable within an allelic series) | binding signal (PRRX1 [24]): 9.04 upbm affinity estimate (log intensity, higher = more binding, comparable within an allelic series) | binding signal (VAX1 [25]): 7.04 upbm affinity estimate (log intensity, higher = more binding, comparable within an allelic series)

GGTTAAAC
binding signal (CRX [1]): 10.2 upbm affinity estimate (log intensity, higher = more binding, comparable within an allelic series) | binding signal (CRX [3]): 9.96 upbm affinity estimate (log intensity, higher = more binding, comparable within an allelic series)

AAAGATTA
binding signal (CRX [1]): 12.9 upbm affinity estimate (log intensity, higher = more binding, comparable within an allelic series) | binding signal (PAX4 [6]): 10.9 upbm affinity estimate (log intensity, higher = more binding, comparable within an allelic series) | binding signal (PAX4 [7]): 11.2 upbm affinity estimate (log intensity, higher = more binding, comparable within an allelic series) | binding signal (CRX [3]): 12.8 upbm affinity estimate (log intensity, higher = more binding, comparable within an allelic series) | binding signal (PAX4 [9]): 11.1 upbm affinity estimate (log intensity, higher = more binding, comparable within an allelic series) | binding signal (PITX2): 12.3 upbm affinity estimate (log intensity, higher = more binding, comparable within an allelic series) | binding signal (PAX4 [10]): 10.3 upbm affinity estimate (log intensity, higher = more binding, comparable within an allelic series) | binding signal (CRX [5]): 12.6 upbm affinity estimate (log intensity, higher = more binding, comparable within an allelic series)

AGGATTAG
binding signal (CRX [1]): 13.5 upbm affinity estimate (log intensity, higher = more binding, comparable within an allelic series) | binding signal (HOXA2 [26]): 9.36 upbm affinity estimate (log intensity, higher = more binding, comparable within an allelic series) | binding signal (CRX [3]): 13.5 upbm affinity estimate (log intensity, higher = more binding, comparable within an allelic series) | binding signal (PITX2): 13.2 upbm affinity estimate (log intensity, higher = more binding, comparable within an allelic series) | binding signal (HOXA2 [27]): 10.7 upbm affinity estimate (log intensity, higher = more binding, comparable within an allelic series) | binding signal (CRX [5]): 13.3 upbm affinity estimate (log intensity, higher = more binding, comparable within an allelic series) | binding signal (HOXA2 [28]): 9.15 upbm affinity estimate (log intensity, higher = more binding, comparable within an allelic series)

GTGCCACA
binding signal (CRX [1]): 8.41 upbm affinity estimate (log intensity, higher = more binding, comparable within an allelic series) | binding signal (CRX [3]): 8.34 upbm affinity estimate (log intensity, higher = more binding, comparable within an allelic series) | binding signal (MSX2 [29]): 9.58 upbm affinity estimate (log intensity, higher = more binding, comparable within an allelic series) | binding signal (MSX2 [30]): 9.65 upbm affinity estimate (log intensity, higher = more binding, comparable within an allelic series) | binding signal (PROP1 [18]): 6.66 upbm affinity estimate (log intensity, higher = more binding, comparable within an allelic series) | binding signal (PROP1 [19]): 6.7 upbm affinity estimate (log intensity, higher = more binding, comparable within an allelic series) | binding signal (VAX1 [20]): 7.16 upbm affinity estimate (log intensity, higher = more binding, comparable within an allelic series) | binding signal (PROP1 [21]): 6.8 upbm affinity estimate (log intensity, higher = more binding, comparable within an allelic series) | binding signal (MSX2 [31]): 9.56 upbm affinity estimate (log intensity, higher = more binding, comparable within an allelic series) | binding signal (VAX1 [22]): 7.19 upbm affinity estimate (log intensity, higher = more binding, comparable within an allelic series) | binding signal (CRX [5]): 8.33 upbm affinity estimate (log intensity, higher = more binding, comparable within an allelic series) | binding signal (VAX1 [25]): 7.08 upbm affinity estimate (log intensity, higher = more binding, comparable within an allelic series)

ACTGCGTG
binding signal (CRX [1]): 8.27 upbm affinity estimate (log intensity, higher = more binding, comparable within an allelic series) | binding signal (PRRX1 [14]): 9.32 upbm affinity estimate (log intensity, higher = more binding, comparable within an allelic series) | binding signal (CRX [3]): 8.35 upbm affinity estimate (log intensity, higher = more binding, comparable within an allelic series) | binding signal (CRX [5]): 8.29 upbm affinity estimate (log intensity, higher = more binding, comparable within an allelic series) | binding signal (PRRX1 [24]): 9.57 upbm affinity estimate (log intensity, higher = more binding, comparable within an allelic series)
